These results are taken from PubChem BioAssay AID1469 (National Center for Advancing Translational Sciences (NCATS), 2008).

About 180 (0.064%) of roughly 280,000 compounds were called active. A call without a number means that no potency is given here. Calls come from the whole dose curve; as a rule, active = well fitted inhibition curve with a large enough effect; inconclusive = small, poorly fitted or top-dose-only effect, or effect the other way; inactive = flat fitted curve, though single readings scatter. The full list was thinned out, with actives kept by preference.
Potency is the fitted concentration of half-maximal effect.

Thyroid hormone receptor beta (Homo sapiens), sequence (P10828 whole entry, looked up): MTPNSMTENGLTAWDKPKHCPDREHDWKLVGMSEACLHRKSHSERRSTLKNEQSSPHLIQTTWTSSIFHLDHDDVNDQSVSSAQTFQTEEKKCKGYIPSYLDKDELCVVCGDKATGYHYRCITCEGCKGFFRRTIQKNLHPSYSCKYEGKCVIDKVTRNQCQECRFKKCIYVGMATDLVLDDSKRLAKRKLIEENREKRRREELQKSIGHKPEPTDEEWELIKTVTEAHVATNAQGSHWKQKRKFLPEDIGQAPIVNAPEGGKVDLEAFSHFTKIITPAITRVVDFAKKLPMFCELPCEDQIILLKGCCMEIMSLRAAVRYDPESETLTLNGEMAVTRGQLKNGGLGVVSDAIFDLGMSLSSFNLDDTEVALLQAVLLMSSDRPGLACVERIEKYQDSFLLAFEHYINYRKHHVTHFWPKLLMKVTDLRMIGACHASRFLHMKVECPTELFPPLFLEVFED

The target in this assay is Thyroid hormone receptor beta (Homo sapiens) (UniProt P10828). Put plainly: qHTS for Inhibitors of the Interaction of Thyroid Hormone Receptor and Steroid Receptor Coregulator 2. Note: nearly all actives have a fitted effect of over 50% in size. The settings on record: TRbeta-SRC2 peptide binding, fluorescence polarization, receptor liganded with 1 µM T3; series mostly up to 201 µM. The source says:
NIH Molecular Libraries Probe Production Network [MLPCN]
NIH Chemical Genomics Center [NCGC]
Assay Provider: R. Kip Guy, St. Jude Children's Research Hospital
Thyroid receptor (TR) regulates many homeostatic processes including basal metabolism, cardiovascular function, body weight, and lipid trafficking. TR modulators are potential therapeutics for obesity and hyperlipidemias but current thyroid analogs have undesirable side effects, particularly cardiac stimulation. To identify inhibitors that specifically prevent the interaction of TR with the steroid receptor coregulator 2 (SRC2), a fluorescence polarization assay was screened. This assay detects interaction of the ligand-binding domain of human TRb with a Texas Red labeled SRC2 peptide, corresponding to a 20 amino acid region of the nuclear receptor interaction domain (Arnold et al., 2006). Small molecule inhibitors that block the interaction of TR and SRC2 are detected by a decrease in fluorescence polarization.
Arnold, L. A.; Estebanez-Perpina, E.; Togashi, M.; Shelat, A.; Ocasio, C. A.; McReynolds, A. C.; Nguyen, P.; Baxter, J. D.; Fletterick, R. J.; Webb, P.; Guy, R. K. A high-throughput screening method to identify small molecule inhibitors of thyroid hormone receptor coactivator binding. Sci STKE 2006, p 13.
NCGC Assay Protocol Summary:
For screening, 5 uL/well 0.6 uM TRb and 20 nM SRC2 Texas Red in protein buffer (20mM Tris hydrochloride, 100mM NaCl, 10% glycerol, 1mM EDTA, 0.01% NP-40, 1mM DTT, 1uM T3 and 5% DMSO) was dispensed into black solid 1536-well plates (Grenier) using a solenoid-based dispenser. Following transfer of 23 nL compound or DMSO vehicle by a pin tool, the plates were centrifuged 15 s at 1000 RPM and incubated 5 hr at ambient temperature. The plates were read by an Envision (Perkin Elmer) to detect fluorescence polarization of SRC2 Texas Red (555 nm excitation and 632 nm emission). Data were normalized to unbound (all components except TRb) and bound SRC2 Texas Red controls. In this assay, we provide % activity data for each concentration as well as potencies for the active compounds.
Keywords: NIH Roadmap, MLPCN, MLI, MLSMR, qHTS, NCGC, qHTS, thyroid hormone receptor, steroid receptor coactivator, fluorescence polarization
Regarding `CC[N+](C)(CC)CCC[n+]1c(-c2ccccc2)c2cc(N)ccc2c2ccc(N)cc21`, the Potency is 44.7 µM (active). The value for `Oc1ccc(C2(c3ccc(O)cc3)c3ccccc3-c3ccccc32)cc1` was “inactive”. In the case of `COc1nc(C)nc(NC(=O)NS(=O)(=O)c2ccccc2CCC(F)(F)F)n1` it was “inactive”; in that of `[Ga]#[As]`, “inactive”; in that of `CCOP(=O)(SC(C)CC)SC(C)CC` (stereo not given), “inactive”.
